Screen size: about 1,300 compounds; about 270 (21%) were called active. Not all results are given here. Entries with a potency or affinity are not part of this list. Values without a mark were called inactive. How the calls were made is not given here.
Assay: SK-MEL-5 parental cell viability loss, dose response, orthogonal assay for MITF inhibitor project, CellTiter-Glo, cherry-picked, set 3 (AID 493240)
Details: SK-MEL-5 viability, ATP luminescence (CellTiter-Glo), 24 h; series mostly up to 35 µM; activity change, negative = viability loss: at the top concentration

SMILES	activity change, negative = viability loss
CCOC(=O)c1sc(NC(=O)Nc2ccc(Cl)cc2)nc1C	2%
O=C(NC1CCCCC1)c1cc2cc(Br)ccc2o1	-7.02%
C=CCOc1ccc(/C=C/C(C)=N\O)cc1	-7.06%
Cc1cc(C)c(C#N)c(SCc2nnc(-c3ccccc3)o2)n1	-18.3%
COc1ccc2nc(C)cc(SCC(=O)N/N=C/c3ccc(O)cc3O)c2c1	0.556%
O=C(CNC(=O)c1ccc(Br)cc1)c1ccccc1	-3.92%
Nc1ccc(Oc2cccc(Oc3ccc(N)cc3)c2)cc1	-1.11%
O=C(Nc1cc(-c2nc3ncccc3o2)ccc1Cl)c1ccc([N+](=O)[O-])o1	-30.1%
COc1ccc(C[C@H]2CN3C(=NC[C@@H]3C(C)C)N2CCNC(=O)c2ccc(C)c(Br)c2)cc1	-33.4%
CCOc1ccc(C(=O)Nc2cccc(C(=O)O)c2C)cc1Cl	-2.1%
COc1cccc(C(=O)Oc2c(CN3CCOCC3)cc(Cl)c3cccnc23)c1	-42.9%
O=C(N/N=C/c1ccc([N+](=O)[O-])s1)c1ccccc1Br	-50.9%
O=C(N/N=C/c1ccc([N+](=O)[O-])s1)c1cccc(Br)c1	-40.4%
Cc1onc(-c2ccccc2)c1C(=O)N/N=C/c1ccc([N+](=O)[O-])s1	-25.6%
O=C(CNC(=O)c1cccc(F)c1)N/N=C/c1ccc([N+](=O)[O-])s1	-35.6%
O=C(N/N=C/c1ccc([N+](=O)[O-])s1)c1ccccc1	-36.9%
CCOc1ccc(NC(=O)CCC(=O)N/N=C/c2ccc([N+](=O)[O-])s2)cc1	-18.3%
Cc1ccccc1C(=O)N/N=C/c1ccc([N+](=O)[O-])s1	-37.6%
CC(=O)c1ccc(S(=O)(=O)N2CCN(C(=O)/C=C/c3ccc4ccccc4n3)CC2)cc1	2.86%
CN(C)c1ccc(/C=N/N2CCN(c3ccccn3)CC2)cc1	-7.38%
CC(=O)Nc1nc(C)c(-c2csc(Nc3cccc(C(C)=O)c3)n2)s1	-6.68%
O=C(O)c1ccccc1C(=O)Nc1ccc(Oc2cccc3ccccc23)cc1	0.723%
O=C(Nc1ccc(N2CCOCC2)c(Cl)c1)c1cccc(F)c1	-13.3%
O=C(CNC(=O)c1ccccc1)N/N=C/c1ccc([N+](=O)[O-])s1	-36.6%

SMILES	activity change, negative = viability loss
O=C(Cc1ccccc1)NCC(=O)N/N=C/c1ccc([N+](=O)[O-])s1	-22.4%
CCCN1C(=O)c2ccc(C(=O)Nc3cc(C)ccc3O)cc2C1=O	-8.02%
Cc1cc(C)c2c(N)c(C(=O)N/N=C/c3ccccc3)sc2n1	-4.64%
Cc1c(Cl)c([N+](=O)[O-])nn1Cc1ccc(C(=O)N/N=C\c2cc(Cl)ccc2O)o1	-10.6%
O=C(CSc1nnnn1-c1ccc(O)cc1)Nc1cccc(S(=O)(=O)N2CCCC2)c1	-18.3%
O=C(Nc1cccc(S(=O)(=O)N2CCCCC2)c1)c1ccc([N+](=O)[O-])o1	-40.7%
COc1ccc(NS(=O)(=O)c2cc(NC(=O)CNC(=O)c3cccc(OC)c3)ccc2C)cc1	6.38%
O=C(CCl)Nc1cccc(S(=O)(=O)NC2=NCCCCC2)c1	-43.1%
O=C(Nc1ccc(S(=O)(=O)N2CCCCCC2)cc1)c1[nH]ncc1[N+](=O)[O-]	-22.2%
O=C(N/N=C\c1cc(Cl)ccc1O)c1ccc(S(=O)(=O)N2CCCCC2)cc1	-33.5%
Cc1cccc(NC(=O)Cc2ccc(Br)cc2)n1	-13%
Cc1ccc(Nc2nnc(-c3ccccc3N)o2)cc1C	15.7%
COc1ccc(NC(=O)C2COc3ccccc3O2)cc1 (stereo unspecified)	-4.53%
Cn1nnnc1Sc1ncnc2scc(-c3cccs3)c12	-16.8%
Cc1csc(NC(=O)Cc2c(F)cccc2Cl)n1	2.62%
CC1(C)CC(=O)C=C(NC2=CC3OC(c4ccccc4)OCC3OC2=O)C1 (stereo unspecified)	-23.8%
O=[N+]([O-])/C=C\c1ccc(N2CCCC2)c(F)c1	-39.5%
O=C(NCc1cccs1)c1nc2c(nnn2Cc2ccccc2Cl)c(=O)[nH]1	-3%
COc1ccc(C2C(C#N)=C(N)Oc3c2oc(CO)cc3=O)cc1 (stereo unspecified)	-0.975%
O=C(O)c1ccc(N/N=C/c2ccc3nccnc3c2)cc1	-41.5%
COc1cc([N+](=O)[O-])cc(/C=N/NC(=O)c2ccc(NC(=O)c3ccc(C)cc3)cc2)c1O	-2.58%
CCN1CCN(c2ccc(S(=O)(=O)N3CCCCC3)cc2NC(=O)/C=C/c2ccc([N+](=O)[O-])cc2)CC1	-90%
CCN1CCN(c2ccc(S(=O)(=O)N3CCOCC3)cc2NC(=O)/C=C/c2ccc([N+](=O)[O-])cc2)CC1	-52.7%
O=C(NC1CCCC(C(F)(F)F)C1)c1ccc([N+](=O)[O-])o1 (stereo unspecified)	-26.7%

SMILES	activity change, negative = viability loss
COc1cccc(-c2ccc3c(N)c(C(=O)NC4CC4)sc3n2)c1	4.82%
CC(Oc1cccc(Br)c1)C(=O)NNC(=O)c1ccccn1 (stereo unspecified)	-39.2%
C/C(=N\NC(=O)C(c1ccccc1)c1ccccc1)c1ccccn1	-43.6%
CC1CCN(c2ccc(NC(=O)c3cccnc3)cc2)CC1	-3.45%
COC(=O)c1ccc(/C=N/Nc2nc(C)c(C)s2)cc1	-5.59%
CS/C(N)=N/N=C/c1ccc2c(c1)OCO2	-6.57%
COc1cc2c(cc1OC)C(C)N(S(=O)(=O)c1cnc(Cl)c(Cl)c1)CC2 (stereo unspecified)	-14.2%
COc1cc(CN2CCC(C(N)=O)CC2)ccc1OCc1ccccc1	-13.3%
CCOc1ccc(N/C=C/C(=O)c2ccc(OC)c(OC)c2)cc1	-2.16%
N/C(=N\OC(=O)c1ccc(Cl)cc1Cl)c1ccncc1	3.52%
O=C1CN(c2ccccc2)C(=S)N1C(=O)c1ccccc1	-0.936%
O=C1C=CC(=C(c2ccc(O)cc2)c2ccc(O)cc2)C=C1	-65.4%
COc1ccccc1-c1cc(C(F)(F)F)nc(S(C)(=O)=O)n1	-87.5%
COC(=O)CCS(=O)(=O)c1nc(-c2ccccc2)cc(C(F)(F)F)n1	-90.5%
N=C1C(c2nc3ccccc3[nH]2)=C(O)CN1C1CCCCC1	0.386%
Cc1ccc(C(=O)Nc2ccccc2Cl)cc1	-19.9%
Cc1cc(C(=O)CCl)c(C)n1CCc1ccc(F)cc1	-36.8%
Cc1ccc2nc(NC(=O)CSCC(=O)OCC(=O)c3ccccc3)sc2c1	3.83%
CCCCN=C(C)c1c(O)c2ccccc2oc1=O	10%
Cc1ccc(NC(=O)c2ccccc2)cc1	-7.34%
COc1ccc(NC(=O)NC(=O)c2ccccc2)cc1	5.71%
O=C(Nc1ccc(Cl)cc1)Nc1cccc(C(=O)O)c1	-12.4%
Cc1oc(=O)c(NC(=O)c2ccccc2)cc1C(=O)c1ccccc1	-13.9%
COc1ccc(COC(=O)c2cc([N+](=O)[O-])ccc2N2CCOCC2)cc1F	6.58%

SMILES	activity change, negative = viability loss
CN(C)c1ccc(/C=C/c2cccc[n+]2[O-])cc1	-16.4%
Cc1ccc(NC(=O)Cc2noc3ccccc23)cc1	-4.59%
CC(=NNc1nc2ccccc2o1)c1cc2ccccc2cn1	-10.6%
COC(=O)c1ccc(COc2ccc3c(c2)CCC3)o1	-0.066%
Fc1ccc(-c2nnc(-c3ccc(F)cc3)o2)cc1	-15.4%
COc1cccc(-c2nnc3sc(-c4cccs4)nn23)c1	3.21%
Nc1ncnc(Sc2ncccn2)c1[N+](=O)[O-]	-18%
O=C(CSc1ccccn1)c1ccc2c(c1)OCO2	5.91%
O=C(CCl)N1CCN(S(=O)(=O)c2ccc3c(c2)CCC3)CC1	-30.6%
O=C(Nc1nc(-c2ccccn2)cs1)c1ccc([N+](=O)[O-])o1	-8.07%
N#C/C(=C(/O)CCl)c1nc2ccccc2[nH]1	-8.54%
C/C(=C\c1ccccc1)C(=O)Nc1ccc(Cl)cn1	2.07%
COc1cc(SC)ccc1C(=O)NCCOc1ccccc1Cl	-10.2%
CCn1c(=O)c(C(=O)NCc2ccccc2Cl)c(O)c2ccccc21	-7.51%
COCCNC(=O)c1cc2sc3ccccc3c2s1	-2.65%
O=c1nc(N/N=C/c2ccccn2)cn[nH]1	-12.3%
Cc1ccc(NC(=O)Nc2ccccc2)nc1	-8.06%
O=C(CCl)N(c1ccccc1)c1c[nH]c2ccccc12	-12.6%
FC(F)(F)c1cc(CCN2CCNC[C@@H]2Cc2ccccc2)cc(C(F)(F)F)c1	-36.9%
CCSc1ccccc1C(=O)n1nnc2ccccc21	-14.9%
Cc1cc(C(=O)COc2cccnc2[N+](=O)[O-])c(C)n1-c1ccccc1	-5.32%
Cc1cc(C)c2ccc(N)nc2c1O	-18.6%
Cc1cc(C(F)(F)F)c2c(N)c(C(=O)Nc3cc(C)on3)sc2n1	-11.3%
O=C(Cn1cnc2c(oc3ccccc32)c1=O)c1ccccc1	-8.3%

SMILES	activity change, negative = viability loss
Cc1nc(C)c(C(=O)N/N=C/c2cc(Br)ccc2O)s1	-19.8%
CCCCNc1nc(=S)n(-c2ccccc2)c(C)c1C(C)=O	-8.68%
COCCn1c(C)cc(C(=O)COC(=O)c2ccccc2Br)c1C	1.32%
CCC(=O)NCCc1nc2cc(NC(=O)c3cccc([N+](=O)[O-])c3)ccc2n1C	0.147%
Cc1ccc(/C=N/Nc2ccc(C(=O)O)cc2)s1	-11.2%
CC(C)(C)c1ccc(/C=N/Nc2ccc(C(=O)O)cc2)cc1	-0.109%
COc1cccc(CNc2nc3ccccc3n2C)c1O	-11.7%
CC(=O)N(c1nnc(-c2cccc(C)c2)s1)C1CCCC1	-0.421%
CCOC(=O)c1ccc2nc(C)c(CCC(C)=O)c(Cl)c2c1	-10.8%
O=S(=O)(c1ccc(Cl)cc1)N1CCN(Cc2ccc(O)c3ncccc23)CC1	-16.5%
CCCOCc1ccc(O)c2ncccc12	-39.2%
O=C(CSC(=S)N1CCCCC1)c1c(F)cccc1F	-8.79%
c1ccc(Cc2cc(-c3ccccc3)on2)cc1	0.069%
COc1cc2c(c(OC)c1OC)-c1ccc(OC)c(=O)cc1C(NC(C)=O)CC2 (stereo unspecified)	-10.5%
CCN1c2ccccc2NC2C1C(C(C)=O)C(=O)N2c1ccc(Cl)cc1 (stereo unspecified)	-27.8%
COc1cnc(-c2ccccn2)nc1NC(C)C	-48.6%
N#CCSc1nc2ccccc2c2nc3ccccc3n12	-26.7%
Cc1ccc(SCc2cn3cc(Cl)ccc3n2)cc1	-2.16%
CN1CCN(C2=C(NS(=O)(=O)c3cccs3)C(=O)c3ccccc3C2=O)CC1	-45.7%
CC(=O)Nc1ccc(S(=O)(=O)N2CCn3cccc3C2C)cc1 (stereo unspecified)	-15.5%

Reference: PubChem BioAssay AID493240 (Broad Institute, 2011)
